# KDM5B inhibitor – Primary screen for KDM5B Histone Demethylases FDH-coupled qHTS | Lysine-specific demethylase 5B (Homo sapiens), Q9UGL1 | KDM5B demethylase, FDH-coupled NADH fluorescence (FDH is formaldehyde dehydrogenase) | Potency, µM (series often up to 57.7 µM), usual class: inhibitors | 220,000 compounds, 2.6% hits | AID 1347165, 2019; active = well fitted inhibition curve with a large enough effect; note: nearly all actives have a fitted effect of over 70% in size
#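 KDM5BΔAP (200 nM final) in 50 mM HEPES pH 7.5, 0.01% Tween-20 was preincubated 10 min at RT with compound over a concentration range. Substrate mix (H3K4me3 12.5 µM, α-KG 25 µM, Fe²⁺, ascorbate, NAD⁺, FDH) was added, and NADH fluorescence change over 30 min gave dose-response curves.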
# A number is an active result; . = inactive. The sample as a whole holds a higher share of hits than the screen did.
SMILES,KDM5B inhibitor
O=C1Nc2ccccc2CN(Cc2ccc(F)cc2)C12CCNCC2,45µM
O=C1COc2ccc(-c3ccncc3)nc2CN1Cc1ccc(C(F)(F)F)cc1,39.8µM
CC(=O)Nc1ccc(CNC2CCC(C(F)(F)F)CC2)cc1 (configuration not stated),.
COCCCn1cnnc1SCC(=O)c1c[nH]c2ccccc12,.
CNC(=O)CCn1ncc2cc(OCc3ccccc3-c3ccc(OC)cc3)ccc21,32µM
O=C(Cc1cccc(Cl)c1)NCC1COc2ncncc2C(=O)N1CC1CC1 (configuration not stated),.
CCC1(N2CCN(S(=O)(=O)c3ccc(F)c(C)c3)CC2)CCN(C(=O)NC)C1 (configuration not stated),.
O=C(Cc1c[nH]c2ncc(-c3cccc(OC(F)(F)F)c3)cc12)NCc1cccnc1,28µM
Cc1cc(Cl)ccc1-c1ccc(C=O)cc1,79µM
CCCn1c(SCc2ncc(-c3cccc(Cl)c3)o2)n[nH]c1=O,.
CNC(=O)CCn1ncc2cc(OCc3ccccc3-c3cncc(OC)c3)ccc21,.
CCN(CC)C(=O)[C@@H]1CCC[C@@H](NC(=O)c2ccc(C#N)cc2)CN(C)C(=O)C1,.
COc1ccccc1C(=O)NCCn1ccn2nc(-c3ccc(C)cc3C)cc2c1=O,.
O=C(NCc1ccco1)c1cc2cc(Br)ccc2[nH]1,.
CCCN1CCC(NC(=O)COc2ccc(F)cc2)CC1,.
CC1(COc2cccnc2)COc2ccc(C(=O)NCCOc3ccccc3)cc2N1 (configuration not stated),32µM
O=C1CC(C(=O)Nc2ccccc2)n2nc(SCc3ccccc3)nc2N1 (configuration not stated),.
O=C(NC1=NCCS1)c1cc2ccccc2s1,.
CNC(=O)CCn1ncc2cc(OCc3ccccc3-c3ccc(F)cc3)ccc21,.
C[S+](=O)([O-])N1Cc2ccccc2CC2(CCN(CC3CCCC3)C2)C1 (configuration not stated),.
CC(=O)c1c[nH]c2cc(C#N)ccc12,.
COC(=O)[C@@H]1Cc2c([nH]c3ccccc23)[C@H]2C[C@@H](NCCCn3ccnc3)C[C@@H](c3ccc(F)cc3)N21,13µM
CC(C)c1ccc(C(=O)N2CCCC[C@H](N(C)C)C2)c(=O)n1C,.
O=C(Nc1ccccc1)O[C@@H]1CO[C@H]2[C@@H]1OC[C@@H]2NC(=S)Nc1ccccc1,.
C[C@@]1(O)CCN(c2ncccc2C(=O)c2nccs2)C[C@@H]1O,.
SMILES,KDM5B inhibitor
COCc1nc2nc(-c3ccccc3)c(-c3cccc(NC(C)=O)c3)cc2n1C,.
Cc1cc(C(=O)N[C@@H]2CN(c3ccncn3)C[C@H]2CN(C)C)n[nH]1,.
COC(=O)c1ccccc1NC(=O)CSc1nncc2ccccc12,.
CCC(C)c1ccc(NC(=O)Cc2cccs2)cc1 (configuration not stated),.
CC(CNC(=O)c1ccco1)c1ccccc1 (configuration not stated),.
CCCn1c(C)cc(C(=O)CSc2n[nH]c(C3CC3)n2)c1C,.
CCn1c(=O)c(-c2noc(C(=O)N3CCC(c4ccccc4)C3)n2)nn(-c2ccccc2)c1=O (configuration not stated),.
CC(O)c1cc2n(n1)CCN(Cc1cc(=O)n3nc(C4CC4)sc3n1)C2 (configuration not stated),25.1µM
Cn1ncc2c(C(=O)N3CCCC3)cc(C(C)(C)C)nc21,.
CC1(c2noc(-c3ccccc3)n2)CCN(C(=O)C2CCN(S(=O)(=O)c3cnc[nH]3)CC2)CC1,.
O=C(NC1CCCN(c2cc(-c3ccc(Cl)cc3)[nH]n2)C1)c1cccs1 (configuration not stated),.
O=C(c1cccc(Br)c1)N1CCN(c2ccccn2)CC1,.
C=CCN(C(=O)CC1COc2ccc(C(=O)N(C)C)cc2N1C)C(C)C (configuration not stated),.
C/C=C/C=N/NC(=O)C(O)c1ccccc1 (configuration not stated),.
CCC(CC)N(CC)C(=O)CC1COc2ccc(C(=O)N(C)C)cc2N1C (configuration not stated),.
Cc1ncc(-c2ccc(S(=O)(=O)Nc3cccc(Cl)c3C)cc2)o1,.
CCC(C(=O)Nc1ccc(C(C)=O)cc1)n1nc(-c2cc(C)ccc2C)ccc1=O (configuration not stated),.
Cc1cc(-c2cc3c(cn2)CN(Cc2ccc4[nH]ccc4c2)CCN3)ccn1,.
CC(C)CNC(=O)c1ccc2c(c1)NC(C)(COCC1CC1)CO2 (configuration not stated),40µM
Cc1cc(C(=O)N2CCN(S(=O)(=O)c3ccc(C#N)cc3)CC2)c(C)n1C(C)C,.
O=C(c1ccc(Cl)cc1)N1CCC2(CC1)C(=O)NCN2CCc1ccc(Cl)cc1,.
COc1ccc(-c2cc(N3CCN(C(=O)c4cccc(F)c4)CC3)n[nH]2)cc1,.
c1ccc(-c2cc3c(cn2)CN(Cc2ccc4[nH]ccc4c2)CCN3)cc1,.
CCc1ccc2c(CN3CCCC3c3ccc(OC)cc3)cc(=O)oc2c1 (configuration not stated),.
O=C(NCC1Cn2cccc2C(=O)N1Cc1ccccc1)c1ccsc1 (configuration not stated),.
COc1ccc2c(c1)cc(C(=O)N1Cc3[nH]cnc3CC1C(=O)O)n2C (configuration not stated),18µM
Cc1c(Cl)cccc1Nc1nc(N)c(C(=O)c2ccccc2F)s1,.

# Screens: PubChem, National Center for Advancing Translational Sciences (NCATS)
